# Test results taken from PubChem BioAssay (EPA / NIEHS).
# Results filed as inconclusive are left out. The source made the active and inactive calls. How the source made its calls: active means hit-call score of the fitted dose curve at least 0.9, where 1 is the maximum; inconclusive means response in the unintended direction; inactive means score below 0.9.
# Experiment: ACEA_ER_80hr: ACEA Biosciences xCELLigence Real-Time Cell Analysis on Estrogen Receptor Agonism for Proliferation (AID 2282667)
# Conditions: T47D proliferation, impedance (xCELLigence), 80 h
# Method in brief: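 Real-time impedance growth kinetics of human T-47D breast cells read 80 h after dosing, gain-of-signal fitted relative to DMSO. Compounds: 1:4 serial series, top final concentration 100 uM, n = 2.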
Compound,outcome,AC50
COc1ccc(OC)cc1,inactive,–
CCCCCCCCOC(C)=O,inactive,–
COc1ccccc1O,inactive,–
O=C1CCC(=O)N1,inactive,–
O=S(=O)(O)c1cc(O)c(O)c(S(=O)(=O)O)c1,inactive,–
O=S1(=O)CC(Cl)(Cl)C(Cl)(Cl)C1,inactive,–
CCCCCCCC(=O)N(C)C,inactive,–
CCCCN(CCCC)CCCCCCN(CCCC)CCCC,inactive,–
Cc1cc(O)c(C)c(C)c1O,inactive,–
O=C(O)C(F)(F)C(F)(F)C(F)(F)C(F)(F)C(F)(F)C(F)(F)C(F)(F)C(F)F,–,14.6 µM (active)
